Experimental data published in PubChem BioAssay (NCATS).
Records with an inconclusive call do not appear. Calls of active or inactive are those of the source. Calls come from the whole dose curve; as a rule, active = well fitted inhibition curve with a large enough effect; inconclusive = small, poorly fitted or top-dose-only effect; inactive = no such curve, though single readings can be large or run the other way.
% is set by controls: 0 for no effect and ±100 for the full control effect.

These molecules were tested on Zika virus NS2B-NS3 protease (linked construct) (assay: Primary screen NINDS Rhodamine qHTS for Zika virus inhibitors (AID 1347160; note: nearly all actives have a fitted effect of over 55% in size)). Details: purified NS2B-NS3 protease, Rhodamine110 substrate fluorescence; series mostly up to 57.1 µM; activity change, negative = inhibition: at the top concentration.
In short: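 Enzyme (25 nM, linked NS2B-NS3) was preincubated 15 min with compound in 10 mM Tris-HCl pH 8.0, 0.01% Tween 20. Rhodamine110 substrate (1.5 microM) was then added and fluorescence read at start and after 15 min.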
With `c1cc(NCCc2c[nH]c3ccccc23)cc(Nc2ccncc2)c1` the “activity change, negative = inhibition” value was 208% (inactive).
In the case of `Clc1ncoc1-c1c[nH]c2ccccc12`, the “activity change, negative = inhibition” value was -4.58% (inactive).
For `CCCCC1CCC(c2nc(-c3ccncc3)no2)CC1` (stereo unspecified), the “activity change, negative = inhibition” value was 35.6% (inactive).
For `COC(=O)C1=CO[C@@H](O[C@@H]2O[C@H](CO)[C@@H](O)[C@H](O)[C@H]2O)[C@H]2[C@@H]1C=C[C@]21C=C([C@H](C)OC(=O)/C=C/c2ccc(O)cc2)C(=O)O1`, the “activity change, negative = inhibition” value was 23.2% [at 15.1 µM] (inactive).
In the case of `Fc1ccc(-c2nc(-c3c(F)cccc3F)[nH]c2-c2ccncc2)cc1`, the “activity change, negative = inhibition” value was 19.2% (inactive).
With `CC(=O)O[C@@H]1[C@@H](OC(C)=O)[C@H](C)O[C@@H](O[C@H]2[C@@H]3C=CO[C@@H](O[C@@H]4O[C@H](CO)[C@@H](O)[C@H](O)[C@H]4O)[C@@H]3[C@@]3(CO)O[C@@H]23)[C@@H]1OC(=O)/C=C/c1ccccc1` the “outcome” value was “inactive [at 15.1 µM]”.
In the case of `OC(CC1c2ccccc2-c2cncn21)C1CCCCC1` (stereo unspecified), the “outcome” value was “inactive”.
`C=C(C)[C@@H]1CC[C@]2(C(=O)O)CC[C@]3(C(=O)O)[C@H](CCC4[C@@]5(C)CCC(=O)C(C)(C)C5CC[C@]43C)C12` (stereo partly specified) was tested, and the “outcome” value was “inactive [at 33.1 µM]”.
`COC(=O)CC[C@@H](C)C1CCC2C3CCC4C[C@H](OC(C)=O)CCC4(C)C3C[C@H](O)C21C` (stereo partly specified) was tested, and the “activity change, negative = inhibition” value was -1.84% (inactive).
`COC1C(O)C(OC2CCC3(C)C(CCC45CCC6C7(COC(=O)C7)OC4(O)C6(C)CCC35)C2)OC(C)C1OC1OC(CO)C(OC2OC(CO)C(O)C(O)C2O)C(O)C1O` (stereo unspecified) was tested, and the “activity change, negative = inhibition” value was -16.9% [at 15.1 µM] (inactive).
`CC(C)C[C@@H]1NC(=O)[C@@H](Cc2ccccc2)NC(=O)C(CCCCCC(=O)C2CO2)NC(=O)[C@@H]2CCCCN2C1=O` (stereo partly specified) was tested, and the “activity change, negative = inhibition” value was 6.16% [at 33.1 µM] (inactive).
